NR5A2 inv ag: LRH-1 (NR5A2) inverse agonists, primary screen, cell-based, luminescence, HEK293T, StAR-luciferase reporter; inhibition, % at 3.6 µM; 0.13% of 360,000 active; LRH-1 transfected, 24 h; Nuclear receptor subfamily 5 group A member 2 (Homo sapiens), O00482;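 active = inhibition above the mean inhibition of all tested compounds plus 3 SD, cut at about 73% in these data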;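 note: 0% = DMSO wells and 100% = reporter-only cells lacking LRH-1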
SRC1 inh: SRC1 coactivator transcriptional activity inhibitors, primary screen, cell-based, luminescence | HEK293 GAL4-SRC1 luciferase reporter | 0.12% of 360,000 active | inhibition, % at 3.6 µM | AID 588354, 2011 | Nuclear receptor coactivator 1 (Homo sapiens), Q15788;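 active = inhibition above the campaign mean plus 3 SD, with each screening campaign given its own cutoff, cut at about 60% in these data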;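 note: 0% = DMSO treated cells and 100% = gossypol at 36 µM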
NCOA2 inhibitor: inhibition of GAL4-SRC2 driven luciferase reporter, primary screen, SRC2 inhibitor project, cell-based, luminescence; AID 651957, 2012; HEK293 GAL4-SRC2 luciferase reporter; Nuclear receptor coactivator 2 (Homo sapiens), Q15596; 0.17% of 370,000 active; inhibition, % at 9 µM;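 active = inhibition above the mean inhibition of all tested compounds plus 3 SD, set per campaign, cut at about 52% in these data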;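 note: 0% = DMSO treated cells and 100% = cells given Gossypol at 36 µM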
NR2F2 inh: NR2F2 transcriptional activity inhibitors, primary screen, cell-based, luciferase reporter, HEK293T, luminescence; COUP transcription factor 2 (Homo sapiens), P24468; HEK293T NGFI-A luciferase reporter; inhibition, % at 8.6 µM; 0.7% of 370,000 active; AID 686940, 2013;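 active = inhibition above a per-plate cutoff, mean inhibition of test wells between control levels plus 3 SD, cut at about 38% in these data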;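 note: cells cotransfected with COUP-TFII expression vector driving the NGFI-A reporter; 0% = median of COUP-TF2 test wells and 100% = reporter-only cells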
NCOA3 inh: SRC3 coactivator transcriptional activity inhibitors, primary screen, cell-based, luminescence; HEK293 GAL4-SRC3 luciferase reporter; inhibition, % at 3.6 µM; 0.17% of 360,000 active; AID 588352, 2011;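 active = inhibition above a per-campaign cutoff, the mean of all compounds plus 3 SD, cut at about 60% in these data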;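 note: 0% = DMSO-treated cells and 100% = gossypol-treated cells at 36 µM; higher means less SRC3-driven luciferase light from the GAL4 reporter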
Target sequence (Q9Y6Q9 whole entry, looked up, the tested form may be a part): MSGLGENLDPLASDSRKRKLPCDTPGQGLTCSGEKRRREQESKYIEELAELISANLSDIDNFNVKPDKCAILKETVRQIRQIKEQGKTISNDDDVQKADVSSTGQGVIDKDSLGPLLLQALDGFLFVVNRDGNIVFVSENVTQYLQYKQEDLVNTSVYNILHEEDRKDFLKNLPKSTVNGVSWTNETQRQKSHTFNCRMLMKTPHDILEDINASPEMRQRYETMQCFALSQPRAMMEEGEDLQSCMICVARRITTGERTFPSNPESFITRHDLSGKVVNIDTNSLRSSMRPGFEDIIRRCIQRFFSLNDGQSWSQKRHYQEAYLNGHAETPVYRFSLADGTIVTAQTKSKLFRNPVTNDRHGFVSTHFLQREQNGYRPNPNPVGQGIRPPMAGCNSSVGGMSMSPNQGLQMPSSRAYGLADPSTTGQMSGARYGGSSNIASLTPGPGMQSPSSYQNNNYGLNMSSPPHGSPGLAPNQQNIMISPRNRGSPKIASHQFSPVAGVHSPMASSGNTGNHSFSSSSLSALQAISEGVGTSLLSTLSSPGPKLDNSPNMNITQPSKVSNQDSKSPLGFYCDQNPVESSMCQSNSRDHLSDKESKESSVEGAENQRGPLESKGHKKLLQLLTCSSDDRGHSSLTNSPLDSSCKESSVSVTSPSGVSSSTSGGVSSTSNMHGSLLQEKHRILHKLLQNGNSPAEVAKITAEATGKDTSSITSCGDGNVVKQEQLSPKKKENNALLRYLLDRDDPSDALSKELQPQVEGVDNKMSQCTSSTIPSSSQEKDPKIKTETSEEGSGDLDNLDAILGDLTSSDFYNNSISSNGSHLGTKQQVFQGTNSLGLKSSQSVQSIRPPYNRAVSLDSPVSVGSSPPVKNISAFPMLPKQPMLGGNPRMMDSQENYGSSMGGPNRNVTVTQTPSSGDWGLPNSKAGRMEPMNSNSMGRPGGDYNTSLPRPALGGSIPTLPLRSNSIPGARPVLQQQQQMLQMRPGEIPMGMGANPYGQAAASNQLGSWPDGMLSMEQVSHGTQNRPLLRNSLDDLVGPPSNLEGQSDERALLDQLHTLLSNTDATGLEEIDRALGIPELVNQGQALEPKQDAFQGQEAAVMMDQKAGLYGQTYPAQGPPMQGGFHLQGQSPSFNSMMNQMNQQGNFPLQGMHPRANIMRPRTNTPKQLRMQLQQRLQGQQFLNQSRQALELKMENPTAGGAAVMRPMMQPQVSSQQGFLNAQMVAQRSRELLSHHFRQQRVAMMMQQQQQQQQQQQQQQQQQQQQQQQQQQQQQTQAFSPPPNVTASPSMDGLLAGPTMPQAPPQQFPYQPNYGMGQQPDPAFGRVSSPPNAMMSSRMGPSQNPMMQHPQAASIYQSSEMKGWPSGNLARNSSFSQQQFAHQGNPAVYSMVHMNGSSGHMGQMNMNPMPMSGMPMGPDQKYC
Numbers without * were called inactive. An excerpt weighted towards active compounds, which were near 0.81% of everything screened.

COc1ccc(NC(=O)c2cc(C3CCCCN3C(=O)Cc3ccc(N(C)C)cc3)on2)c(C)c1 (centres undefined) was read as NR5A2 inv ag -5, SRC1 inh -2, NCOA2 inhibitor 26, NR2F2 inh 14 and NCOA3 inh 1.
For Cc1cc(C)n2nc(C(=O)N/N=C/c3ccccc3Cl)nc2n1 the results were NR5A2 inv ag -16, SRC1 inh 11, NCOA2 inhibitor -29, NR2F2 inh 9 and NCOA3 inh 13.
For O=C(O)c1ccc(N/N=C/c2ccc3c(c2)OCO3)cc1 the results were NR5A2 inv ag -28, SRC1 inh 16, NCOA2 inhibitor 56*, NR2F2 inh 19 and NCOA3 inh 36.
Screening COc1cccc2c1C(=O)C=C(C)C2=O returned NR5A2 inv ag 21, SRC1 inh -1, NCOA2 inhibitor -9, NR2F2 inh 3 and NCOA3 inh 9.
Screening Cc1nnc(NC(=O)CSc2nc3ccccc3o2)s1 returned NR5A2 inv ag 9, SRC1 inh 15, NCOA2 inhibitor 2, NR2F2 inh 10 and NCOA3 inh 11.
For O=C(NCCc1c[nH]c2ccccc12)c1ccc([N+](=O)[O-])o1 the results were NR5A2 inv ag 55, SRC1 inh 22, NCOA2 inhibitor 52*, NR2F2 inh 28 and NCOA3 inh 2.
Screening c1ccc2c(c1)CCN(c1nc3cc4c(cc3s1)OCCO4)C2 returned NR5A2 inv ag 37, SRC1 inh 44, NCOA2 inhibitor 58*, NR2F2 inh 61* and NCOA3 inh 32.
`CC(C)=CC(O)C/C(C)=C/COc1ccc2ccc(=O)oc2c1` (centres undefined) gave NR5A2 inv ag 85*, SRC1 inh 46, NCOA2 inhibitor -15, NR2F2 inh 18 and NCOA3 inh 63*.
`COc1ccc(CN(CC(=O)NCc2ccccc2)C(=O)CCC(=O)Nc2nccs2)cc1` gave NR5A2 inv ag -3, SRC1 inh 23, NCOA2 inhibitor 0, NR2F2 inh -1 and NCOA3 inh 12.
Screening CNc1ccc2ncc(-c3ccc(OC)c(OC)c3)n2n1 returned NR5A2 inv ag 26, SRC1 inh 78*, NCOA2 inhibitor 59*, NR2F2 inh -31 and NCOA3 inh 49.
For COCCn1c(CCC(=O)O)ccc1-c1cccs1 the results were NR5A2 inv ag -10, SRC1 inh 8, NCOA2 inhibitor 8, NR2F2 inh -8 and NCOA3 inh 3.
`Cc1ccc2nc(NC(=O)CCCC(=O)O)sc2c1` gave NR5A2 inv ag 17, SRC1 inh 26, NCOA2 inhibitor 57*, NR2F2 inh 36 and NCOA3 inh 32.
`COc1ccc(C(=O)C(CN2CCOCC2)c2ccccc2)cc1` (centres undefined) gave NR5A2 inv ag 19, SRC1 inh 33, NCOA2 inhibitor 55*, NR2F2 inh -20 and NCOA3 inh 50.
`Cc1cccnc1NC(=O)C(C)N1C(=O)c2ccccc2C1=O` (centres undefined) gave NR5A2 inv ag -2, SRC1 inh -17, NCOA2 inhibitor 8, NR2F2 inh 6 and NCOA3 inh 8.
Screening O=C(Nc1nccs1)c1ccc(-c2ccccc2[N+](=O)[O-])o1 returned NR5A2 inv ag -79, SRC1 inh -67, NCOA2 inhibitor -46, NR2F2 inh -26 and NCOA3 inh -109.
For COc1ccc([N+](=O)[O-])cc1NC(=O)C(C)c1ccccc1 (centres undefined) the results were NR5A2 inv ag -14, SRC1 inh -12, NCOA2 inhibitor -3, NR2F2 inh 10 and NCOA3 inh 4.
`CCOc1ccc(Nc2ncnc3ccc([N+](=O)[O-])cc23)cc1` gave NR5A2 inv ag 37, SRC1 inh 69*, NCOA2 inhibitor 45, NR2F2 inh 29 and NCOA3 inh 55.
For Nc1[nH]c(C(=O)c2ccccc2)c(-c2ccccc2C(F)(F)F)c1C(=O)NCc1cccc2ccccc12 the results were NR5A2 inv ag -12, NCOA2 inhibitor -6 and NR2F2 inh -21.
`S=C(Cc1ccc(-c2ccccc2)cc1)N1CCOCC1` gave NR5A2 inv ag -6, SRC1 inh -1, NCOA2 inhibitor 0, NR2F2 inh 1 and NCOA3 inh -2.
CCC(=O)Nc1ccc(NC(=O)c2oc3ccccc3c2C)cc1 was read as NR5A2 inv ag 20, SRC1 inh 24, NCOA2 inhibitor 58*, NR2F2 inh 4 and NCOA3 inh 11.
For CCOC(=O)CSc1nnc(CNc2cccc(Cl)c2)n1C the results were NR5A2 inv ag 1, SRC1 inh -12, NCOA2 inhibitor -29, NR2F2 inh 15 and NCOA3 inh 1.
For CN(C)c1ccc(C=c2c3ccccc3n3c2cc(-c2ccc(Cl)cc2)[n+]3C)cc1 the results were NR5A2 inv ag 74*, SRC1 inh 6, NCOA2 inhibitor -28, NR2F2 inh 59* and NCOA3 inh 68*.
Nc1ccc2oc(-c3cccc4ccccc34)nc2c1 was read as NR5A2 inv ag -13, SRC1 inh 3, NCOA2 inhibitor 55*, NR2F2 inh 37 and NCOA3 inh -18.
Screening Cc1oc(-c2ccc(Cl)cc2)nc1CS(=O)CC(=O)NCCCN1CCCC(C)C1 (centres undefined) returned NR5A2 inv ag 2, SRC1 inh 2, NCOA2 inhibitor -9, NR2F2 inh 1 and NCOA3 inh 6.
For CCn1c(C)cc(C(=O)COC(=O)c2ccccc2[N+](=O)[O-])c1C the results were NR5A2 inv ag 95*, SRC1 inh 93* and NCOA3 inh 93*.
Screening C=CCN=C1NN=C(c2cc(C)n(CC=C)c2C)CS1 returned NR5A2 inv ag 42, SRC1 inh 71*, NCOA2 inhibitor 58*, NR2F2 inh 77* and NCOA3 inh 70*.
O=C(c1ccccc1)C1CCN(C(=O)c2cccs2)CC1 was read as NR5A2 inv ag 11, SRC1 inh 26, NCOA2 inhibitor 27, NR2F2 inh 11 and NCOA3 inh 19.
O=C1CCC2S/C(=C/Nc3ccc(C(F)(F)F)cc3)C(=O)N12 (centres undefined) was read as NR5A2 inv ag 10, SRC1 inh 33, NCOA2 inhibitor 72*, NR2F2 inh 32 and NCOA3 inh 31.
C=CCNC(=S)N/N=C(\C)c1ccccn1 was read as NR5A2 inv ag 101*, SRC1 inh -41, NCOA2 inhibitor 14, NR2F2 inh 11 and NCOA3 inh 23.
`CCOC(=O)c1c(C)nn(-c2ccc(NC(=O)c3c(C)noc3C)cc2)c1C` gave NR5A2 inv ag 3, SRC1 inh 20, NCOA2 inhibitor 54*, NR2F2 inh 5 and NCOA3 inh 22.

Assay outcomes: PubChem, The Scripps Research Institute Molecular Screening Center
